Laboratory results from the supplement of paper PMC11417369.
± gives the standard deviation of the averaged measurements. Over roughly 25,000 sequences, “ln(normalized median fluorescence intensity)” has its median near 8.6; the highest 2% begin near 10. Many of the other results were omitted from the sample, so the highest values are more common in it than they were.

What follows are sequences tested on PfAP2-EXP AP2 domain (GST-tagged) (assay: gcPBM binding intensity (ln(normalized median fluorescence intensity)); higher = stronger DNA binding).
In short: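 Plasmodium falciparum DNA-binding domains carrying a GST tag were expressed in E. coli and applied for 1 h, at about 25 μg on average, to an Agilent 4 × 180k array. The array held primer-extended double-stranded 36-bp intergenic genomic probes together with negative controls, and binding took place in 1× PBS with 1% milk, 0.2 mg/ml BSA, 0.5% salmon testes DNA and 0.03% Triton X-100. An Alexa488 anti-GST antibody detected bound protein, and the array was scanned at 488 nm. Binding intensity is taken as the highest Masliner-normalised natural-log median intensity across replicate spots of either probe orientation.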

Sequence	gcPBM binding intensity (ln)
CATAAAATATAAAACACACACACATATATATATATA [CACACA_site223]	10.2 ± 0.44
AAGGAATAATATAAAACACACACATAAATATAAATA [CACACA_site9115]	8.68 ± 0.26
CACAGACACGGACACACACACACACCCACATATATA [CACACA_site4355]	8.73 ± 0.41
CAAACCCACCAACACACACACACAAAAATGATTAAA [CACACA_site2432]	8.49 ± 0.68
CCCCCCCACGAACACACACACATACATACCACATAT [CACACA_site7149]	10.41 ± 0.028
AATGTAAAATATAAATGTACATATATATATATATAT [XGTACX_site5071]	10.2 ± 0.24
ACATACATATATATACGTACATATATATTTATATAT [XGTACX_site5799]	8.75 ± 0.34
AAAAAAATGAAACACACACACACATATATATATATA [CACACA_site1043]	10.1 ± 0.26
TACGATGTTTTAAAATGTACATAAAAGTCACATAAG [XGTACX_site3297]	8.52 ± 0.34
TTATACTAAATGAACACACACACATATATATATATA [CACACA_site99]	10 ± 0.5
TATATATATATATATACACACATATATATATTTTTC [CACACA_site3983]	10.2 ± 0.26
ATATTTAAATATATTTATATATATAAAAAAAAATAT [GTGCAC_negctrl_site312]	8.56 ± 0.39
TAAGGATGAATCCTTTGTACATATATATATATATAT [XGTACX_site1242]	10.2 ± 0.28
TTTATTATTATATTATTTTAATTTTTCTTTAGTACA [GTGCAC_negctrl_site392]	8.29 ± 0.32
TTGTATTTTTAAATGACACACACATATATATATATA [CACACA_site8481]	10.1 ± 0.38
ATATATATATATATGTGTACATATAAGATAGAAGAA [XGTACX_site3198]	10.2 ± 0.35
TTATTATATTAAAAGAGGACACATTTATTTTTTTTT [XGTACX_site1241]	8.09 ± 0.53
GTATATATTTTTATTTAATAATTTGTTTATTTATTC [CACACA_negctrl_site647]	8.56 ± 0.22
CTTAAGTAAAATTAAAGTACATGGACAAAAAATATA [XGTACX_site7900]	8.87 ± 0.28

Sequence	gcPBM binding intensity (ln)
TAAAGTGTAAAATTCACACACATATATATATATATA [CACACA_site4883]	10.1 ± 0.36
TATAAAATATAATTAGCACACATATATAAAATATAT [CACACA_site9355]	8.21 ± 0.34
ATTTATTATATATACACACATACATATATATATATA [CACACA_site2159]	9.91 ± 0.42
ATATATATATATATAACACACGTGTATATATATGTA [CACACA_site3644]	10.2 ± 0.23
TTTTAAATAATTCGTAATTATAATTATGGAAAAAAG [CACACA_negctrl_site152]	8.43 ± 0.48
TATATATATATATATGTGCACATTTTATTAAAATGT	10.2 ± 0.34
TTTAATTTTCCCTTCACACATAATATATATCTGTAT [CACACA_site5370]	8.7 ± 0.43
ATATATATATATTCCACACACACACTAATAAAAAAA [CACACA_site9214]	9.94 ± 0.16
TTTAAAATTATAAGGATTAAAAAAAAAAAAAATAAA [CACACA_negctrl_site114]	8.27 ± 0.45
TAGATAGATTAAAATACATGCATATTATTAAAAAAT [TGCATGCA_site739]	8.84 ± 0.13
TAAACATAATAATATACACACATATATTGATATATA [CACACA_site2144]	8.18 ± 0.43
ATGCATATAATTATATGTACATATAAGAAATATATA [XGTACX_site517]	8.71 ± 0.37
AATTGAAAAGAATGAAGTACACATTTGATGATACAT [XGTACX_site5182]	8.62 ± 0.33
TAATATACATATATATGTACATATATATATATATAT [XGTACX_site2684]	9.93 ± 0.35
TATGTGCCAAAACACACACACATATATATATATATA [CACACA_site469]	10.2 ± 0.11
AATATTTAAGTACTGGTGCGTGTATATAATGATTAA [GTGCAC_site9633]	8.665 ± 0.078
TTTTTTTTTTTGGTTACACACATTTGTATATTCTCA [CACACA_site134]	8.69 ± 0.49
AAAATATTTATTTTTTGTACACATAAAAACGCACTT [XGTACX_site4132]	8.62 ± 0.11
TAAATTAATAAAAAGTGTACATAATATACATATATA [XGTACX_site8604]	8.62 ± 0.33

Sequence	gcPBM binding intensity (ln)
AAGTATAACCTTTATAATAATGACATGACCGATTTT [CACACA_negctrl_site395]	8.26 ± 0.34
AGGCACGTGTTATATACACACATAATCAAATAAACT [CACACA_site7852]	8.76 ± 0.56
TATATTTATAGGTACACACACACATATAAATAAATA [CACACA_site6345]	8.65 ± 0.37
CATATATATATATATTGTACAAGATTGTTTTTTTAT [XGTACX_site3913]	8.76 ± 0.35
TGCATATACTCAAGCACACATATATATATATATATA [CACACA_site4733]	10.2 ± 0.33
TATATATATATATGTACACACATATATACCTTTCAT [CACACA_site2679]	10.1 ± 0.27
AACATATACACGAACACACACACATATAAATAAATA [CACACA_site6380]	8.74 ± 0.56
TATATATAGAAACACACACACACATATATATATATT [CACACA_site2539]	8.73 ± 0.67
AAAAAAAAAAAAAGTACACACATACATATAAATATA [CACACA_site8533]	8.48 ± 0.4
CATAAACTTTATAACACACACTTATAAATATAAATA [CACACA_site6646]	8.41 ± 0.4
TTTTCCAGTAAATATTTTTTTATAATATTTATATAT [CACACA_negctrl_site387]	8.3 ± 0.4
TACATATATTATTGCACACATATAAAATACCCCCAA [CACACA_site3895]	9.55 ± 0.52
TATATATATATATATACATGCATACAATTTTATGAG [TGCATGCA_site466]	10.2 ± 0.29
GTCATATATAATTGTTGTACATTTTTATAATTATGT [XGTACX_site8091]	8.86 ± 0.36
ATTTCCTTGAATGTTGCATGCTGTATTTTAATTAAA [TGCATGCA_site280]	9.88 ± 0.43
ATATATATAATATATTGTACATATAATATATATATA [XGTACX_site4792]	9.24 ± 0.042
AATATACAAAATAAATAAAATATATATATATATATA [CACACA_negctrl_site216]	10.2 ± 0.28
ATTCATTTTTTGGGGGGTACACCCTTTTAAACATTT [XGTACX_site4797]	10.3 ± 0.48
AGAAGGATATTATGAAGTACACATATTGTATATGGT [XGTACX_site7503]	8.47 ± 0.35
